In PubChem BioAssay:
Activity calls are given as the source filed them.

Legend:
[1] = tested on: PRMT1 (protein arginine N-methyltransferase 1); experiment: small molecules binding arginine methyltransferase PRMT1 – biochemical, small-molecule microarray, 635 nm fluorescence, primary screen (AID 1088); details: higher = more signal;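 further: binding of Prmt1 protein to compounds spotted on small-molecule microarray slides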
[2] = growth effects on S. cerevisiae YJM789 – YJM789 clinical isolate, OD600, 24 h, basal, primary screen (AID 1089); details: higher = more signal, called active from +8 up or from −8 down;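 further: growth of clinical yeast isolate S. cerevisiae YJM 789 seeded 1000 cells per well; test concentration not given here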
[3] = S. pombe growth modifiers, basal conditions – strain 972, OD600, 24 h, no modulator, primary screen (AID 1090);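 further: basal condition with compound alone and no growth modifier present; test concentration not given here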; details: S. pombe 972 growth, higher = more signal, called active from +8 up or from −8 down
[4] = budding yeast growth modifiers under rapamycin – strain BY4716, OD600, 96 h, primary screen (AID 1091); further: test concentration not given here; details: S. cerevisiae BY4716 + rapamycin, higher = more signal, called active from +8 up or from −8 down
[5] = biological target: Torsin-1A-interacting protein 2 (Homo sapiens) (UniProt Q8NFQ8); experiment: small molecules binding lysate-expressed LULL1 – cell lysate, human LULL1 lysate, 635/667 nm fluorescence, primary screen (AID 1092); details: small-molecule microarray, hLULL1 lysate binding, 635 nm fluorescence; higher = more signal;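 further: probe is lysate of COS7 cells overexpressing human LULL1; score merges per-feature 667 nm fluorescence with signal-to-noise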
[6] = optical density change of DRC41 E. coli – strain DRC41, OD650, 24 h, E. coli filamentation project, primary screen (AID 1093);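 further: MC1000 strain lacking acrAB efflux and sulA so SOS filamentation is blocked; test concentration not given here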; details: E. coli DRC41 growth, higher = more signal, called active from +8 up or from −8 down
[7] = probe aLefty2 binding to arrayed compounds – biochemical, biotinylated probe, 635/667 nm fluorescence, primary screen (AID 1094); details: small-molecule microarray, higher = more signal;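 further: score merges spot fluorescence near 667 nm with spot signal-to-noise ratio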
[8] = tested on: Noggin (protein binding on small-molecule microarray); experiment: small molecules binding Noggin protein – biochemical, 635/667 nm fluorescence, primary screen (AID 1095); details: 635 nm fluorescence, higher = more signal;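 further: score merges 667 nm feature fluorescence with signal to noise over triplicate slides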
[9] = biological target: Neurogenic locus notch homolog protein 3 (Homo sapiens) (UniProt Q9UM47); experiment: small molecules binding NOTCH3 protein – biochemical, 635/667 nm fluorescence, primary screen (AID 1096); details: small-molecule microarray, 635 nm fluorescence, higher = more signal
[10] = probe aEGFR binding to arrayed compounds – biochemical, biotinylated probe, 635/667 nm fluorescence, primary screen (AID 1097); details: small-molecule microarray, higher = more signal;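 further: probe is a biotinylated anti-EGFR antibody binding compounds printed on slides; score combines fluorescence near 667 nm and signal to noise of each spot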

Sequence of Torsin-1A-interacting protein 2 (Homo sapiens) (Q8NFQ8 whole entry, looked up): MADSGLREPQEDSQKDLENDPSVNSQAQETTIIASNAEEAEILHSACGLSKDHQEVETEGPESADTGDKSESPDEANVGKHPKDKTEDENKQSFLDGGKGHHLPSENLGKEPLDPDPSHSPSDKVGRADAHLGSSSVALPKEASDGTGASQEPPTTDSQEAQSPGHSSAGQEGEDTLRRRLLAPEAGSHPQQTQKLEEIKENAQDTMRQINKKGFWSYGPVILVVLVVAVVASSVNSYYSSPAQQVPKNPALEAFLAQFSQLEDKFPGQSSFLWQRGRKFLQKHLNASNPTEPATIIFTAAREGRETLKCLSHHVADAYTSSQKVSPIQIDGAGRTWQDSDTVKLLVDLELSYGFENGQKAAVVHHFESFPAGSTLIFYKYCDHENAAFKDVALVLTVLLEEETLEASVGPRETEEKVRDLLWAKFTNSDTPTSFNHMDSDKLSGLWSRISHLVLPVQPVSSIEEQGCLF
Sequence of Neurogenic locus notch homolog protein 3 (Homo sapiens) (Q9UM47 whole entry, looked up): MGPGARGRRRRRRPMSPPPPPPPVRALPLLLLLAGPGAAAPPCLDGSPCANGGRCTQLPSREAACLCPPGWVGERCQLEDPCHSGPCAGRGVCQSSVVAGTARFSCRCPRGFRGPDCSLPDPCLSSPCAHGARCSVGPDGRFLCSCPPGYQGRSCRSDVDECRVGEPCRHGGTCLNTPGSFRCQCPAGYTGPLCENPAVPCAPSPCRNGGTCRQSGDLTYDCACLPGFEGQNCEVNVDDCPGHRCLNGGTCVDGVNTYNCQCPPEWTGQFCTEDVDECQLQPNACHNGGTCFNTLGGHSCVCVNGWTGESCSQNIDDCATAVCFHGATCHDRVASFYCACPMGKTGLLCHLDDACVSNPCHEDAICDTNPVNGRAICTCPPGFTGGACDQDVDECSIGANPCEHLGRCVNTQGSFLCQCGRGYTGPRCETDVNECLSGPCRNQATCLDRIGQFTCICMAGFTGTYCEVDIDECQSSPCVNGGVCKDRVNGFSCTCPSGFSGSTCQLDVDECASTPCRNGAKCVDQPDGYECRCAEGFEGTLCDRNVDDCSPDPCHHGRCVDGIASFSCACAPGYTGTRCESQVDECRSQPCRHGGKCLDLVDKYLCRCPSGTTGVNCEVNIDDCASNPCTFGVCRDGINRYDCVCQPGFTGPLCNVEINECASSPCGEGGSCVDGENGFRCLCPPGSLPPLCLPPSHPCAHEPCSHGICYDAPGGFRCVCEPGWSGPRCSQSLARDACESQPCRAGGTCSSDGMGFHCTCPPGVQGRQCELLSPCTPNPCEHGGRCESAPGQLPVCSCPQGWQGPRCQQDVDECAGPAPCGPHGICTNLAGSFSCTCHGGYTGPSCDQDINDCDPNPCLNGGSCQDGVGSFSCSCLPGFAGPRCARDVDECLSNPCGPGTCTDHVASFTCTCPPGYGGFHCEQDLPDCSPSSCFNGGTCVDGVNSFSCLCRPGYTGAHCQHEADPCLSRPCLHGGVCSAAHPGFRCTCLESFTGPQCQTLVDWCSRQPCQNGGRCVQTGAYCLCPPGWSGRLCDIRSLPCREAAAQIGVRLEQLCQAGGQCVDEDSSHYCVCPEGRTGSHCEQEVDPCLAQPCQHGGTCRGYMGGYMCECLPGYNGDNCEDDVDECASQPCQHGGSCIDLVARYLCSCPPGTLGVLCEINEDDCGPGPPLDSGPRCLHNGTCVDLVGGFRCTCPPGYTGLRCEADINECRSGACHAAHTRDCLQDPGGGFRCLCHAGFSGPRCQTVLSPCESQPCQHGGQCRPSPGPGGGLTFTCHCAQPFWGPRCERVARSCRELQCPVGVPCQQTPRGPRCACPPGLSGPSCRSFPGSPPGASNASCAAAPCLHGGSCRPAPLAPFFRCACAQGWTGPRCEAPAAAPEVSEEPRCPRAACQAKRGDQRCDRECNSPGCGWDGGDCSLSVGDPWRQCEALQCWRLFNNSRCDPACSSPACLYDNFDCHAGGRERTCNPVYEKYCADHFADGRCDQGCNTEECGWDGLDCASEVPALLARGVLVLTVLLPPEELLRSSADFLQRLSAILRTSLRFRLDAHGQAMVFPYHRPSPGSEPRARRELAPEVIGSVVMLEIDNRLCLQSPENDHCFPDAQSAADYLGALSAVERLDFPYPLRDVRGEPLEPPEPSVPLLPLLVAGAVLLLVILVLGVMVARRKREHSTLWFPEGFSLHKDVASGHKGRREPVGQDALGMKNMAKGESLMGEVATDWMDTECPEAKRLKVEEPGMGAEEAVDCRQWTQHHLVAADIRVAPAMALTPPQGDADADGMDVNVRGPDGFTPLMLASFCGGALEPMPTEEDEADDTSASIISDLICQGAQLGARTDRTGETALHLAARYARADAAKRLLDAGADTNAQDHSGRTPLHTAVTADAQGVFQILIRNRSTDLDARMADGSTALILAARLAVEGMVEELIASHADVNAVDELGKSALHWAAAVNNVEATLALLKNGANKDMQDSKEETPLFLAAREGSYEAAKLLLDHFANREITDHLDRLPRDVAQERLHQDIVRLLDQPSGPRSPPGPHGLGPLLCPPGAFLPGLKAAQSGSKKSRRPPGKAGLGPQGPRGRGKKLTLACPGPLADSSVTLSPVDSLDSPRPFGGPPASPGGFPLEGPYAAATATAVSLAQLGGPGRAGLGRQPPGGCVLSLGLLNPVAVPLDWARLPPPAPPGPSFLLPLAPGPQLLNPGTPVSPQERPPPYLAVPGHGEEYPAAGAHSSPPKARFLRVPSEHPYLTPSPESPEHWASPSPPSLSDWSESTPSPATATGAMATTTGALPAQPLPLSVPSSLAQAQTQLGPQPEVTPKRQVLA

| SMILES | composite z-score [1] | z-score [2] | z-score [3] | z-score [4] | composite z-score [5] | z-score [6] | composite z-score [7] | composite z-score [8] | composite z-score [9] | composite z-score [10] |
| --- | --- | --- | --- | --- | --- | --- | --- | --- | --- | --- |
| CC(=O)n1cc(C(O)C2C=CC3C(=O)N(c4ccccc4)C(=O)C3N2Nc2ccccc2)c2ccccc21 (stereo not given) | 0.174 | 0.514 (inactive) | 0.965 (inactive) | 0.102 (inactive) | 2.73 | -1.18 (inactive) | 0.203 | -0.272 | 0.816 | 0.672 |
| O=C(N1CCCCC1)[C@@]1(Cc2ccccc2)COC(c2ccc(OCCCO)cc2)=N1 | 1.31 | -0.22 (inactive) | -5.35 (inactive) | 1.58 (inactive) | 3.21 | 1.06 (inactive) | 0.511 | -0.315 | 0.622 | 0.548 |
| CN(C)CCCNC(=O)[C@@H]1c2ccccc2C(=O)N(Cc2ccc(OC(F)(F)F)cc2)[C@H]1c1ccc(CO)cc1 | 1.54 | -1.02 (inactive) | -1.06 (inactive) | -1.41 (inactive) | 2.22 | -0.883 (inactive) | -0.0654 | 0.912 | 0.951 | -0.171 |
| CCOC(=O)C1=CC[C@@H](c2ccc([N+](=O)[O-])cc2)N(S(=O)(=O)c2ccc(C)cc2)[C@H]1c1ccccc1 | 1.54 | 0.792 (inactive) | 1.45 (inactive) | 3.16 (inactive) | 2.98 | 0.413 (inactive) | 0.0511 | 1.02 | 1.14 | 0.202 |
| O=C1O[C@@H](c2ccccc2)[C@@H](c2ccccc2)N2[C@@H](c3ccc(O)cc3)[C@]3(C(=O)Nc4ccc(C#CC5=CCCCC5)cc43)[C@@H](C(=O)N3CCN(c4ncccn4)CC3)[C@H]12 | 1.55 | 0.922 (inactive) | 0.487 (inactive) | 0.566 (inactive) | 3.12 | 1.62 (inactive) | 0.517 | 1.86 | 1.15 | -0.115 |
| Cc1ccc(S[C@]2(C(=O)NC(C)C)CC(=O)N(C3Cc4ccccc4C3)[C@@H]2c2ccc(CO)cc2I)cc1 | 0.871 | -0.801 (inactive) | -2.68 (inactive) | -0.0369 (inactive) | 3.32 | 0.733 (inactive) | -0.0131 | -0.0975 | -0.505 | -0.37 |
| C=CCC(OC(C)=O)[C@@H]1[C@@H](N(Cc2cc3ccccc3o2)C(=O)c2ccc(C)cc2)c2cc(OCCCO)ccc2N1C(=O)Cc1ccc2ccccc2c1 (stereo not given in full) | -0.208 | 0.627 (inactive) | -0.423 (inactive) | 0.469 (inactive) | 0.0257 | 2.18 (inactive) | 0.18 | 1.81 | -0.725 | -0.094 |
| CC(C)CN1C(=O)[C@@]2(c3ccc([N+](=O)[O-])cc3)CC(=O)N(CC34CC5CC(CC(C5)C3)C4)[C@@H]2c2ccc(CO)cc21 | -0.297 | 0.275 (inactive) | 0.0569 (inactive) | -1.32 (inactive) | 0.295 | -1.55 (inactive) | -0.239 | -1.21 | -0.506 | -0.256 |
| CCCN1C(=O)[C@]2(Cc3ccccc3)N=C(c3ccc(OCCCO)cc3)O[C@@H]2c2ccccc21 | 1.54 | -0.128 (inactive) | -1.88 (inactive) | 0.585 (inactive) | 3.26 | 1.05 (inactive) | -0.0159 | 1.74 | 1.13 | -0.0605 |
| CN(C)C(=O)[C@@]1(Cc2ccccc2N=[N+]=[N-])COC(c2ccc(OCCCO)cc2)=N1 | 1.37 | -1.85 (inactive) | -7.64 (inactive) | 0.337 (inactive) | 3.33 | 1.84 (inactive) | 0.072 | 0.577 | 0.481 | 0.553 |
| C[C@@H](OCc1ccccc1)C1NC(=O)[C@@]23C(=O)N[C@@H](Cc4ccccc4)C2[C@H](C)[C@@]2(C)O[C@H]2C3/C=C/C/C=C\CNC(=O)CNC1=O (stereo not given in full) | -0.615 | 0.569 (inactive) | -1.32 (inactive) | -0.929 (inactive) | 0.621 | -0.557 (inactive) | -0.145 | -0.526 | -0.0955 | -0.24 |
| O=C1c2ccccc2[C@](Cc2ccccc2I)(C(=O)NCCN2CCOCC2)[C@H](c2ccc(CO)cc2)N1Cc1ccccc1 | 1.52 | 0.189 (inactive) | 0.0239 (inactive) | -0.477 (inactive) | 2.8 | 0.47 (inactive) | 0.182 | 0.406 | 1.08 | 0.225 |
| CC[C@H]1C2=C3C(CC[C@H]4C(OCc5ccc(F)cc5C(F)(F)F)OC[C@](C)([C@@H]34)N(C(=O)OC(C)(C)C)C2)C2COC(=O)OCC21 (stereo not given in full) | 0.254 | 0.416 (inactive) | 1.13 (inactive) | 0.896 (inactive) | 3.34 | -1.81 (inactive) | 0.375 | -0.581 | 1.1 | -0.117 |
| COCCOC(=O)N1C(=O)[C@@]2(c3cc(C#CC4=CCCCC4)ccc31)[C@H](c1ccccc1OCCO)N1[C@H](c3ccccc3)[C@H](c3ccccc3)OC(=O)[C@H]1[C@@H]2C(=O)N1CCc2cc(OC)c(OC)cc2C1 | 1.55 | 1.83 (inactive) | 0.819 (inactive) | 3.63 (inactive) | 0.889 | -0.0749 (inactive) | -0.479 | 0.676 | 1.08 | -0.33 |
| C=C(/C(=C/C[C@@H](OC(=O)c1ccncc1)c1ccc(OCCO)cc1)c1cc(C(=O)OC)ccc1OC)C(C)C | 1.48 | 0.412 (inactive) | 0.252 (inactive) | 0.339 (inactive) | 1.32 | 0.681 (inactive) | -0.317 | 0.89 | 1.1 | -0.0509 |
